In the library only some 11% were active in any assay of this set; here they are far more common.
HPGD block: blocks human HPGD enzyme activity; P15428; purified HPGD, NADH fluorescence kinetic, PGE2 substrate; Potency, µM, most hits filed as inhibitors; actives 4.3% (n = 150,000); AID 894; active = well fitted inhibition curve with a large enough effect, not every such curve was filed as active; inconclusive = small, poorly fitted or top-dose-only effect, or another doubt; inactive = no such curve, though single readings can be large or run the other way
Target sequence (P15428 whole entry, looked up): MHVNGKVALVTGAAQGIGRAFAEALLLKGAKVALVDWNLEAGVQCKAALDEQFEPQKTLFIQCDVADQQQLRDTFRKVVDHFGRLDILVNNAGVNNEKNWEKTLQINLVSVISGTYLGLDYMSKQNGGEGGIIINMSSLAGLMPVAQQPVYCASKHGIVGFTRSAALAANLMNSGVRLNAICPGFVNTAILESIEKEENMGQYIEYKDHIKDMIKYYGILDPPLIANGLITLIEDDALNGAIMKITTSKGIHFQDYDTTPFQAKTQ
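NADH formation kinetics: reaction with 30 uM PGE2 and 1 mM NAD+ (final), 20 nM enzyme, Tris-HCl pH 8 with Tween 20, after 15 min compound preincubation at room temperature. Fluorescence change, last versus first of five reads.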
HTT ATP protect: Huntington cell model cytoprotection by ATP luminescence. PC12 HTT-Q103 induced, cytoprotection, ATP luminescence, 40 h. AID 1471. Potency, µM (top dose mostly 56.4 µM), actives largely listed as activators. actives 0.14% (n = 230,000); note: nearly all actives have a fitted effect of over 45% in size
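Compounds added alongside 100 nM tebufenozide, which induces toxic Q103 huntingtin exon 1-GFP in stable PC12 cells; surviving cells quantified by luminescent ATP measurement. Medium: phenol red-free DMEM, 5% equine and 5% calf serum.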
PNC assembly inh: perinucleolar compartment assembly inhibition | PC3M PTB-GFP, PNC prevalence imaging, 16 h; hits give low values | activity change (PNC), negative = inhibition, % at 10 µM | actives 3.1% (n = 140,000) | AID 2417;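 active = readout at or below -70, meaning at least 70% loss of cells showing the perinucleolar compartment, a nuclear body marking cancer cells; inconclusive = readout between -30 and a set limit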
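Compounds are pinned in duplicate onto adhered PC3M cells stably expressing GFP-tagged PTB and incubated 16 h at 37 C. Cells are then fixed, nuclei stained with Hoechst, and PNC-positive cells counted.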
RGS12 GoLoco inh: inhibitors of human Gai1-RGS12 GoLoco interaction (red fluorophore). P63096. AID 880. actives 0.44% (n = 230,000). Gai1:RGS12 GoLoco peptide FP, rhodamine, 10 min. Potency, µM (doses to about 61.6 µM), actives largely listed as inhibitors; active = well fitted inhibition curve with a large enough effect, not every such curve was filed as active; inactive = no such curve, though single readings can be large or run the other way; note: nearly all actives have a fitted effect of over 30% in size
HTT aggregate: mutant huntingtin aggregation inhibition. PC12 HttQ103-GFP aggregates, Acumen cytometry, 40 h. Potency, µM (titrated, usually from 46.1 µM), usual class: inhibitors. actives 1.1% (n = 220,000); note: nearly all actives have a fitted effect of over 60% in size
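Inducible Q103 Huntingtin exon 1–GFP PC12 line, 1500 cells/well in phenol red free DMEM with 5% equine and 5% calf serum. Tebufenozide 100 nM induced expression; compounds titrated; aggregates quantified by cytometry.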
ALDH1A1 block: inhibitors of human aldehyde dehydrogenase 1A1; AID 1030; Potency, µM (top dose mostly 75.3 µM), usual class: inhibitors; P00352; Purified ALDH1A1, NADH fluorescence, propionaldehyde substrate; actives 7.3% (n = 220,000); active = well fitted inhibition curve with a large enough effect, not every such curve was filed as active; inconclusive = small, poorly fitted or top-dose-only effect, or another doubt; inactive = no such curve, though single readings can be large or run the other way
Target sequence (P00352 whole entry, looked up): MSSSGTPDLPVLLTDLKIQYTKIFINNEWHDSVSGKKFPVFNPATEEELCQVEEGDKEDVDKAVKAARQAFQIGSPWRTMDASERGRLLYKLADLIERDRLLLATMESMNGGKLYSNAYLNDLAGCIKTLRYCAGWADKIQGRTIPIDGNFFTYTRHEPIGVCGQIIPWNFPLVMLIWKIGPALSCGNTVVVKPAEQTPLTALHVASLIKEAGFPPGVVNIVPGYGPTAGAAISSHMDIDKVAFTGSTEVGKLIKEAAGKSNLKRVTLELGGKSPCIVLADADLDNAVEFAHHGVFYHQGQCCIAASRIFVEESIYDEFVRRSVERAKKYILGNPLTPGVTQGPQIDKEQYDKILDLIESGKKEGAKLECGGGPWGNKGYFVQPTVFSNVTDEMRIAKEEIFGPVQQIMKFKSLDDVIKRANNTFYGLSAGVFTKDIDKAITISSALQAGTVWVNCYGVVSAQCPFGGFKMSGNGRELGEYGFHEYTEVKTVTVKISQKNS
Large screens that a line does not name were inactive; ! = not confirmed by another sample. Unless noted, calls come from the whole dose curve; as a rule, active = well fitted curve in the direction sought with a large enough effect; inconclusive = small, poorly fitted or top-dose-only effect, or another doubt; inactive = no such curve, though single readings can be large; an effect the other way counts as inactive or inconclusive.

CC1=NN(c2ccc(Br)cc2)C(=O)/C1=C/c1cccs1	HPGD block 14.1µM, PNC assembly inh inconclusive, ALDH1A1 block 2.24µM
CC(=O)Nc1ccc(S(=O)(=O)N2CCOCC2)cc1	none
C=CCOn1c(=O)c(-c2ccc(OC)c(OC)c2)[n+]([O-])c2ccccc21	ALDH1A1 block inconclusive
Nc1ccccc1-c1nnc(SCc2ccccc2Cl)[nH]c1=O	none
COc1c2occc2c(OC)c2c(=O)cc(C)oc12	HPGD block 28.2µM!
COC(=O)[C@H](COC(C)(C)C)NC(=O)O[C@@H]1C(=O)c2ccc(OC)cc2O[C@H]1c1cccc(C(F)(F)F)c1	HTT ATP protect inconclusive (no result: PNC assembly inh, HTT aggregate)
CCOc1ccc2nc(SCC(=O)c3cccs3)sc2c1	HPGD block 5.01µM, PNC assembly inh inconclusive, ALDH1A1 block 12.6µM
O=S(=O)(Nc1nc2ccccc2nc1N1CCN(c2ccccn2)CC1)c1ccc(Cl)cc1	ALDH1A1 block 11µM
COc1ccc(-n2c(C)cc(C(=O)NC3CCCCC3)c2C)cc1	HPGD block 1.1µM, ALDH1A1 block 7.9µM
CC=C(/C(=C/C)c1ccc(O)cc1)c1ccc(O)cc1	none (no result: PNC assembly inh)
Cc1sc(NC(=O)CN2CCOCC2)nc1-c1ccc2c(c1)CCN2S(=O)(=O)c1ccccc1	PNC assembly inh inconclusive, HTT aggregate 7.1µM
CC(=O)Nc1ccc(/C=C(\C#N)C(=O)NCc2ccccc2)cc1	HPGD block inconclusive (no result: HTT ATP protect)
COC(=O)c1ccc(Cn2c(C)cc(C)[n+]2C)o1	PNC assembly inh inconclusive, RGS12 GoLoco inh 17.8µM
CCOc1ccc(N(Cc2cc3ccc(C)cc3[nH]c2=O)C(=O)COC)cc1	ALDH1A1 block 18µM
COc1ccc(-n2c(CN3CCC(C(N)=O)CC3)nc3ccc([N+](=O)[O-])cc3c2=O)c(OC)c1	ALDH1A1 block 9.46µM (no result: HPGD block, PNC assembly inh)
NC(=S)SCCC(=O)O	none (no result: PNC assembly inh, HTT aggregate)
CC(=O)N1CCC(=NNC(=O)c2cccs2)CC1	PNC assembly inh -109.0 (no result: HTT ATP protect)
Cc1ccc(N/C=C/C(=O)c2sc(-c3ccccc3)nc2C)cc1	ALDH1A1 block 11µM
COc1ccc(NC(=S)NC(C)c2ccncc2)cc1OC (centres undefined)	none (no result: HPGD block, PNC assembly inh)
CCC1=C2CC[C@H]3C(=O)NC(=O)[C@H]3[C@H]2[C@@]2(C)C(=NCCOC)OC(=O)N2C1=O	none (no result: PNC assembly inh, HTT aggregate)
CCCCNC(=O)C(c1ccc(OCC(=O)OC)c(C(=O)OC)c1)N(CCC1=CCCCC1)C(=O)CCCCCN1C(=O)NC(c2ccc(-c3ccccc3)cc2)C(C(=O)OCc2ccccc2)=C1C (centres undefined)	none (no result: PNC assembly inh, HTT aggregate)
Cc1nnc(N(Cc2ccccc2)C(=O)c2cnccn2)s1	PNC assembly inh -88
Cn1c(=O)[nH]c(=O)c2c1nc(CN1CCN(c3ccccc3F)CC1)n2CCCc1ccccc1	PNC assembly inh inconclusive, ALDH1A1 block 3.2µM
O=C(CNC(=S)N(Cc1ccccc1)Cc1ccccc1F)NCc1ccccc1	HTT aggregate inconclusive, ALDH1A1 block 10µM (no result: HPGD block, PNC assembly inh)
COc1ccc(CNC(=O)CSc2cc(=O)n(C)c3ccccc23)cc1	none (no result: HPGD block, PNC assembly inh)
O=C(CN1CCN(c2ccc(Cl)cc2)CC1)Nc1cccc(F)c1	none
Cc1ccc(S(=O)(=O)N2CCCC2)cc1S(=O)(=O)N1CCCC1	PNC assembly inh inconclusive, ALDH1A1 block 17.8µM
COc1ccc(-c2cn(-c3cccc(C)c3)c(=O)[nH]2)cc1OC	ALDH1A1 block inconclusive (no result: HPGD block, PNC assembly inh)
CCCCCCSC1=C(C#N)C(c2ccc(C)o2)CC(=O)N1 (centres undefined)	HPGD block 32µM, ALDH1A1 block 7.9µM
CCC1(C)SC(N)=NN1C(C)=O (centres undefined)	HTT ATP protect inconclusive (no result: HPGD block, PNC assembly inh)
O=C(NC1CCCCC1)Sc1ccc(Cl)cc1	HPGD block 8.91µM, ALDH1A1 block inconclusive
CCCc1cc(=O)[nH]c(SCC(=O)Nc2ccc(OC(F)F)cc2)n1	PNC assembly inh -94.4
N#Cc1cc2ccccc2nc1SCC(=O)Nc1ccc(S(=O)(=O)N2CCCC2)cc1	ALDH1A1 block 10µM
COc1ccc(Oc2ncc3nc(C)c(=O)n(C4CC4)c3n2)cc1	none (no result: PNC assembly inh, HTT aggregate)
COc1ccccc1CN1CCC2(CC1)CCN(C(=O)c1c(C)noc1C)CC2	none (no result: PNC assembly inh, HTT aggregate)
COC(CSc1ncnc2c1oc1nc3c(cc12)COC(C)(C)C3)OC	ALDH1A1 block 3.16µM (no result: HPGD block, PNC assembly inh)
COc1ccc(/C=C2/N=C3CCCCCN3C2=O)cc1OC	ALDH1A1 block 28µM
Cc1cn([C@H]2C[C@H](N=[N+]=[N-])[C@H](CO)O2)c(=O)[nH]c1=O	HTT ATP protect inconclusive (no result: PNC assembly inh)
NC(C(=O)O)[C@H](O)C(=O)O (some centres undefined)	ALDH1A1 block inconclusive (no result: HPGD block, PNC assembly inh, HTT aggregate)
O=C(CN1CCN(S(=O)(=O)c2ccc(Br)cc2)CC1)N/N=C/c1cc([N+](=O)[O-])ccc1Cl	HTT ATP protect inconclusive, HTT aggregate inconclusive, ALDH1A1 block inconclusive
O=C(CSc1nccn1-c1ncc(C(F)(F)F)cc1Cl)c1ccc(Cl)cc1	none
O=C(O)[C@@H]1[C@@H](C(=O)Nc2ccccc2)[C@@H]2C=C[C@@H]1O2	none (no result: PNC assembly inh, HTT aggregate)
CC/C=C\C/C=C\C/C=C\CCCCCCCC(=O)O	HTT ATP protect inconclusive, ALDH1A1 block 10µM! (no result: PNC assembly inh)
COc1ccccc1OCCCn1cc(C#N)c2ccccc21	PNC assembly inh -82, HTT aggregate inconclusive
O=C(CCSCc1ccc(Cl)cc1)NC1CCCC1	HPGD block 17.8µM
Cc1c(-c2nc(N)nc(C3CC3)c2C)nc(N)nc1C1CC1	none (no result: PNC assembly inh, HTT aggregate)
Cc1ccc(NCCC(=O)c2ccc(Cl)c(Cl)c2)cc1	HTT aggregate inconclusive, ALDH1A1 block 0.794µM
O=C(NCCCN1CCOCC1)c1ccc(Br)cc1	none
CCN1C(=O)c2ccc(C(=O)Nc3ncc(C)s3)cc2C1=O	ALDH1A1 block 2.2µM (no result: HPGD block, PNC assembly inh)
O=S(=O)(Nc1ccc(Cl)nn1)c1ccccc1	none (no result: HPGD block, PNC assembly inh)
COc1ncc2nc(-c3ccc(F)cc3)c(=O)n(Cc3ccc(F)cc3)c2n1	ALDH1A1 block inconclusive (no result: HPGD block, PNC assembly inh, HTT aggregate)
Cc1ccc(C(=O)NC2CCN(S(=O)(=O)c3ccc(C)cc3)CC2)cc1	none (no result: HPGD block, PNC assembly inh)
COC(=O)Sc1nc(N2CCOCC2)c2c(c1C#N)CC(C)(C)OC2	PNC assembly inh -116.2, ALDH1A1 block 14.1µM (no result: HPGD block, RGS12 GoLoco inh)
Cc1ccc(OCC(=O)N(Cc2ccc(N(C)C)cc2)C2CCS(=O)(=O)C2)cc1 (centres undefined)	ALDH1A1 block 18µM
O=c1c2c(nc3nc(Cc4ccccc4)[nH]n13)CCC2	PNC assembly inh -89.8
Cc1nc(NC(=O)c2ccccc2)sc1C1(C)CC(c2c(Cl)cccc2Cl)=NO1 (centres undefined)	none (no result: HPGD block, PNC assembly inh, ALDH1A1 block)
CCCCN1C(=O)CC(C(=O)O)C1c1ccc(OC)cc1 (centres undefined)	HTT ATP protect inconclusive

Assay outcomes as filed in PubChem BioAssay.
